Source: PubChem BioAssay
A selection: hits, their analogues and other compounds. The true share with any hit is near 7.4%.
NIH3T3 tox: Cytotoxic Profiling in NIH 3T3 Cell Line of Diverse Libraries Using Quantitative High-Throughput Screening; NIH 3T3 viability, CellTiter-Glo ATP luminescence, 48-72 h; Potency, µM (top dose mostly 96.7 µM), usual class: inhibitors; actives 4.3% (n = 94,000); also: nearly all actives have a fitted effect of over 55% in size
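Cytotoxicity was measured by CellTiter-Glo ATP luminescence after 48 or 72 h compound exposure at 37 °C. Mouse NIH 3T3 fibroblasts were seeded at 400 cells/well and dosed by 23 nL pin transfer.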
SNCA expr inh: Primary qHTS assay for inhibitors of alpha-synuclein gene (SNCA) expression | HEK-293 SNCA-luciferase knock-in, luminescence, 24 h | Potency, µM (series often up to 57.2 µM), hits mostly inhibitors | actives 0.17% (n = 140,000); also: nearly all actives have a fitted effect of over 45% in size
HEK cytotox: Cytotoxic Profiling in HEK 293 Cell Line of Diverse Libraries Using Quantitative High-Throughput Screening | Potency, µM (highest dose often 115 µM), usual class: inhibitors | AID 1345083, 2018 | actives 6.6% (n = 94,000) | HEK 293 viability, ATP luminescence (CellTiter-Glo), 48-72 h; also: nearly all actives have a fitted effect of over 60% in size
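qHTS cytotoxicity; HEK 293, 250 cells/well; compound pinned; 48 or 72 hr, 37 degree Celsius, 5% CO2, 95% humidity; CellTiter-Glo, 10 min RT; luminescence (ATP).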
NPR1 antag: Natriuretic polypeptide receptor (hNpr1) antagonism - Primary qHTS | Atrial natriuretic peptide receptor 1 (Homo sapiens), P16066 | HEK293 hNpr1 GloSensor cGMP, ANP-stimulated luminescence | Potency, µM (highest dose often 46.3 µM), usual class: inhibitors | actives 1.6% (n = 76,000); calls by dose curve; also: nearly all actives have a fitted effect of over 60% in size
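HEK293 cells stably expressing human Npr1 and cGMP GloSensor pGS-40F, loaded 2 h with 2% GloSensor reagent, given compound 30 min at room temperature. Luminescence read before and 20 min after 0.1 nM hNppA.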
FLuc inh: Firefly luciferase inhibition profiling of diverse chemical library using quantitative high-throughput screening. purified P. pyralis luciferase, luminescence, biochemical. Potency, µM (series often up to 115 µM), actives largely listed as inhibitors. actives 2.5% (n = 76,000). AID 1347043, 2019; also: nearly all actives have a fitted effect of over 65% in size
Target sequence (P08659 whole entry, looked up): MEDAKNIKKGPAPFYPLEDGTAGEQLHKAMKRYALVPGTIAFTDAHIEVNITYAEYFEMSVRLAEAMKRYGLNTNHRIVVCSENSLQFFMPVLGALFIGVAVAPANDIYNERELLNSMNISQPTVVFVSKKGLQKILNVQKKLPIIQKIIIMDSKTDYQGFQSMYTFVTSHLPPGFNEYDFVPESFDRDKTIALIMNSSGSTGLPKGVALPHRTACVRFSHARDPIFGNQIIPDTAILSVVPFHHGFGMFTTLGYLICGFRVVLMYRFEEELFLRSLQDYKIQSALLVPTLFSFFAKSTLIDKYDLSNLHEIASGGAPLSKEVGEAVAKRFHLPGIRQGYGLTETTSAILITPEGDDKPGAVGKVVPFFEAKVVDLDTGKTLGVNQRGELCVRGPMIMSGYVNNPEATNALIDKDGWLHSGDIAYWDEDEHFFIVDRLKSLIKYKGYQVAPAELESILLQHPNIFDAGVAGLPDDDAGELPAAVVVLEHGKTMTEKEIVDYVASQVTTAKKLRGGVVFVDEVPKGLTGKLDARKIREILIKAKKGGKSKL
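Biochemical qHTS: compound (6-point titration) added to 10uM D-luciferin plus 10uM ATP in Tris acetate pH 7.5 buffer with Mg, Tween-20 and BSA, then purified enzyme at 10nM; light output imaged.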
HEK293 viab: GF-AFC viability counterscreen for inhibitors of alpha-synuclein gene (SNCA) expression; HEK-293-SNCA-luc viability, GF-AFC fluorescence, 24 h; Potency, µM (top dose mostly 57.1 µM), usual class: cytotoxic; actives 0.12% (n = 150,000); AID 1671193, 2021; also: nearly all actives have a fitted effect of over 30% in size
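HEK-293-SNCA-luc cells (1500/well) plated 24 h, then exposed 24 h to a dilution series; GF-AFC added 30 min at 37C, fluorescence 405/540 nm; normalised to medium-only and DMSO wells, Hill fit.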
Each line names hits and unclear results; the compound was inactive in the other large screens; ! = not confirmed by another sample. Unless noted, calls follow the shape of the dose curve; as a rule, active = well fitted curve in the direction sought with a large enough effect; inconclusive = small, poorly fitted or top-dose-only effect, or another doubt; inactive = no such curve, though single readings can be large; an effect the other way counts as inactive or inconclusive.

COc1cc(Cl)ccc1C(=O)N[C@@H]1C[C@H]2C(=O)N(C)CC(=O)N2C1	none
Cn1ccnc1-c1ccc(N2CCCC(CO)(CCOc3ccccc3)C2)nn1 (stereo not given)	NIH3T3 tox inconclusive, HEK cytotox 32µM, NPR1 antag inconclusive, HEK293 viab inconclusive
FC(F)(F)c1ccccc1-c1cc(-c2cccnc2)c2cncn2c1	NIH3T3 tox 45µM, SNCA expr inh inconclusive, HEK cytotox 63µM
COc1ccc(Nc2nc(-c3c(C)noc3C)cc3cc(CN(C)C)oc23)cn1	NIH3T3 tox 79µM, HEK cytotox 79µM, HEK293 viab inconclusive
Cc1ccsc1-c1[nH]nc2ncc(-c3ccccc3F)nc12	NIH3T3 tox inconclusive, HEK cytotox 70.8µM
Cc1ccccc1-n1nc(C)c(CCC(=O)NCC2CCCO2)c1Oc1ccccc1F (stereo not given)	HEK cytotox inconclusive
Cc1ccc(-c2ncc(C(=O)Nc3cccc(Br)c3)c(-c3ccncc3)n2)cc1	NIH3T3 tox inconclusive, HEK cytotox 25µM
COc1cccc(C(=O)N2CCC(N3C[C@H](O)C[C@H]3C(=O)N3CC=C(c4ccccc4)CC3)CC2)c1	HEK cytotox 79µM
N#CCn1nc2n(c1=O)CCN(C(=O)NCCc1ccccc1)CC2	none
O=C(c1ccc(C(F)(F)F)cc1)N1CCC2(CC1)C(=NC1CCCC1)NC(=O)N2c1cccnc1	NIH3T3 tox 35µM (no result: NPR1 antag, FLuc inh)
CN1c2cc(C(=O)Nc3ccc(F)c(F)c3)ccc2C(=O)N2CCCCC21 (stereo not given)	FLuc inh inconclusive
Cc1cc(C)cc(NC(=O)N2C[C@@H](F)C[C@H]2C(=O)N2CCc3ccccc3C2)c1	NIH3T3 tox inconclusive (no result: NPR1 antag, FLuc inh)
O[C@H]1[C@H](NCc2ccc(-c3ccccc3)cc2)[C@H]2CO[C@H](O2)[C@@H]1Sc1ccccc1	NIH3T3 tox 63µM, SNCA expr inh inconclusive, HEK cytotox 40µM, NPR1 antag inconclusive
COc1ccccc1-c1cc2c(ccn2C)c(C(=O)NCC2CCN(C)C(=O)C2)n1 (stereo not given)	NIH3T3 tox 79µM
COc1ccc(CN2CCC3(C2)C(=NC2CCCC2)NC(=O)N3c2cc(F)cc(F)c2)cc1 (stereo not given)	NIH3T3 tox inconclusive, SNCA expr inh inconclusive, HEK cytotox inconclusive (no result: NPR1 antag, FLuc inh)
COCCN1C(=O)c2ccccc2C(C(=O)Nc2nc3ccccc3[nH]2)C12CCCC2 (stereo not given)	none
O=C(CC(c1ccccc1)c1ccc(Cl)cc1)N1CCOCC1 (stereo not given)	HEK cytotox inconclusive
COCc1cn(C[C@H]2C[C@@H](NC(C)=O)[C@H](O)[C@@H]2O)nn1	none
COc1ccc(-c2noc(-c3nc(-c4ccccc4F)no3)n2)cc1OC	none
O=C(NC1CCN(c2cc(-c3ccc(Cl)cc3)[nH]n2)C1)c1ccc(Br)o1 (stereo not given)	NIH3T3 tox inconclusive, HEK cytotox 35.5µM
NC(=O)c1nnn([C@H]2C[C@H]3C(=O)N4CC[C@H](SCc5ccc(F)cc5)C[C@H]4C(=O)N3C2)c1C(N)=O	none
CCc1cccc2c(C(CC(=O)NCc3ccco3)c3ccc(OC)c(OC)c3)c[nH]c12 (stereo not given)	NIH3T3 tox inconclusive, HEK cytotox inconclusive
Cc1ccc(NC(=O)C2CCN(C(=O)c3ncn4c3COC(c3ccc(F)cc3)C4)CC2)cc1C (stereo not given)	FLuc inh 35µM
O=Cc1ccccc1-c1cncc(C(=O)O)c1	none (no result: NPR1 antag, FLuc inh)
